In the supplement of paper PMC10127200 one finds Euclidean distance data, which are given here for 24 molecules.

Assay in all cases: Euclidean distance of Cell Painting phenotypic profile (signed KS, 77 features) to DMSO centroid (dimensionless distance); 5 or 10 uM (library dependent); higher = stronger phenotypic change vs DMSO (phenoactivity)
What all share (conditions): 48 h

Experiment [1] deals with 786-O. Summed up:
(§1)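 Five cancer lines, together with a healthy fibroblast line, received library compounds for 48 h at a library-dependent 10 or 5 uM and 0.1% DMSO final. Harmony then derived 77 features from confocal 20X images (9 fields/well) of the stained cells, scoring each as a signed Kolmogorov-Smirnov statistic against same-plate vehicle wells. After plate-position correction, correlation weighting and replicate averaging at the top dose, phenoactivity was taken as each profile's Euclidean distance to the median vehicle profile.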

For experiment [2], the system named is A549. The method in brief: as §1
The subject of experiment [3] is DU145. The method in brief:
as §1

Experiment [4] concerns FB. Summed up: as §1
Experiment [5] deals with HEPG2. Summed up: as §1
Experiment [6] relates to OVCAR4. Summed up: as §1

The structures appear in SMILES notation. Structures can show the parent of a compound that is named as a salt.

Take `Cc1ncc(CO)c(CO)c1O` [Pyridoxine HCl]: the Euclidean distance in experiment [1] was 0.686; in experiment [2], 0.861; in experiment [3] it was 0.642; in experiment [4], 0.7; in experiment [5], 0.426; in experiment [6], 1.11.
For the molecule `Cc1cn(-c2cc(NC(=O)c3ccc(C)c(Nc4nccc(-c5cnccn5)n4)c3)cc(C(F)(F)F)c2)cn1` [Radotinib], the Euclidean distance in experiment [1] was found to be 1.61; in experiment [2], 1.33; in experiment [3], 1.78; in experiment [4], 1.12; in experiment [5], 0.843; in experiment [6], 1.17.
Take `O=C(c1cncc(Br)c1)N1CCC(N2CCCC2)CC1`: the Euclidean distance in experiment [1] came out at 0.781; in experiment [2], 0.805; in experiment [3] it was 0.843; in experiment [4] it was 1.31; in experiment [5], 1.28; in experiment [6], 0.898.
Consider `COc1cc2nc(N(C)CCCNC(=O)C3CCCO3)nc(N)c2cc1OC` (centres undefined) [Alfuzosin HCl], for which the Euclidean distance amounted to 0.985 in experiment [1]; 0.664 in experiment [2]; 0.632 in experiment [3]; 0.744 in experiment [4]; 0.675 in experiment [5]; 0.907 in experiment [6].
For the molecule `CCc1cncnc1N1CCN(Cc2nc3ccc(C(F)(F)F)cc3[nH]2)CC1`, the Euclidean distance in experiment [1] was determined as 1.03; in experiment [2], 0.742; in experiment [3], 0.956; in experiment [4] it was 1.1; in experiment [5], 0.883; in experiment [6], 1.13.
With `C/C(=C\C(=O)Nc1ccccc1C(=O)O)c1ccc2ccccc2c1`, the Euclidean distance was 0.939 in experiment [1]; 1.46 in experiment [2]; 1.76 in experiment [3]; 1.59 in experiment [4]; 0.714 in experiment [5]; 0.731 in experiment [6].
`CN1CCN(CC/C=C2/c3ccccc3Sc3ccc(S(=O)(=O)N(C)C)cc32)CC1` [Thiothixene]: the Euclidean distance in experiment [1] came out at 2.81; in experiment [2] it was 2.33; in experiment [3] it was 2.21; in experiment [4] it was 2.69; in experiment [5], 3.3; in experiment [6], 2.03.
Take `C=CC(=O)Nc1cc(Nc2nccc(-c3cn(C)c4ccccc34)n2)c(OC)cc1N(C)CCN(C)C` [Osimertinib (AZD9291)]: the Euclidean distance in experiment [1] was 4.93; in experiment [2] it was 4.24; in experiment [3], 4.29; in experiment [4] it was 5.35; in experiment [5] it was 5.16; in experiment [6], 4.21.
Consider `CC(C)NC(=N)NC(=N)Nc1ccc(Cl)cc1` [Proguanil], for which the Euclidean distance in experiment [1] turned out to be 1.21; in experiment [2], 1.28; in experiment [3] it was 0.798; in experiment [4], 0.927; in experiment [5], 0.823; in experiment [6], 1.25.
With `O=C(O)Cc1cc(I)c(Oc2ccc(O)c(I)c2)c(I)c1` [Tiratricol], the Euclidean distance in experiment [1] is 0.855; in experiment [2], 0.554; in experiment [3], 0.644; in experiment [4], 0.597; in experiment [5], 0.536; in experiment [6] it was 0.847.
As to `CCOc1ccc(Cc2cc([C@]34OC[C@](CO)(O3)[C@@H](O)[C@H](O)[C@H]4O)ccc2Cl)cc1` [Ertugliflozin], the Euclidean distance in experiment [1] was determined as 1.45; in experiment [2], 0.762; in experiment [3] it was 1.22; in experiment [4], 0.862; in experiment [5], 0.465; in experiment [6], 1.23.
For `C[C@H](NC(=O)[C@@H](Cc1ccc2ccccc2c1)NC(=O)[C@@H](C)N)C(=O)N[C@@H](Cc1c[nH]c2ccccc12)C(=O)N[C@H](Cc1ccccc1)C(=O)N[C@@H](CCCCN)C(N)=O`, the Euclidean distance worked out at 1.39 in experiment [1]; 0.626 in experiment [2]; 1.01 in experiment [3]; 0.873 in experiment [4]; 2.01 in experiment [5]; 1.29 in experiment [6].
For the molecule `CCc1c(Cl)c(O)c(Cl)c(O)c1C(=O)O[C@H]1[C@H](O)[C@H](OC)[C@H](OC/C2=C\C=C\C[C@H](O)/C(C)=C/[C@H](CC)[C@@H](O[C@@H]3OC(C)(C)[C@@H](OC(=O)C(C)C)[C@H](O)[C@@H]3O)/C(C)=C/C(C)=C/C[C@@H]([C@@H](C)O)OC2=O)O[C@@H]1C` [Fidaxomicin], the Euclidean distance was 1.59 in experiment [1]; 1.88 in experiment [2]; 1.64 in experiment [3]; 1.94 in experiment [4]; 1.5 in experiment [5]; 1.68 in experiment [6].
Turning to `COc1cc(O)c2c(c1)C(=O)c1cc(C)cc(O)c1C2=O` [Rheochrysidin], the Euclidean distance in experiment [1] is 1.23; in experiment [2], 0.528; in experiment [3], 1.42; in experiment [4] it was 0.862; in experiment [5], 4.92; in experiment [6], 1.29.
For `Clc1ccc2c(c1)C(N1CCNCC1)=Nc1ccccc1O2` [Amoxapine], the Euclidean distance was determined as 1.43 in experiment [1]; 1.02 in experiment [2]; 1.12 in experiment [3]; 1.06 in experiment [4]; 0.744 in experiment [5]; 1.09 in experiment [6].
Take `C[N+]1(C)[C@@H]2CC[C@H]1C[C@@H](OC(=O)C(O)c1ccccc1)C2` (some centres undefined) [Homatropine Methylbromide]: the Euclidean distance in experiment [1] is 0.885; in experiment [2], 1.85; in experiment [3], 1.26; in experiment [4], 1.47; in experiment [5], 0.52; in experiment [6], 0.995.
In the case of `CCCC(=O)Nc1cccc(NC(=O)c2ccccc2Br)c1`, the Euclidean distance in experiment [1] is 1.43; in experiment [2], 1.02; in experiment [3], 1.04; in experiment [4] it was 1.14; in experiment [5] it was 1.27; in experiment [6], 0.946.
Take `O=C(O)[C@]1(Cc2cccc(Nc3nccs3)n2)CC[C@@H](Oc2cccc(Cl)c2F)CC1`: the Euclidean distance was determined as 2.59 in experiment [1]; 3.36 in experiment [2]; 0.648 in experiment [3]; 0.818 in experiment [4]; 0.498 in experiment [5]; 2.16 in experiment [6].
`O=C(Nc1nc(-c2cc(Cl)cs2)c(N2CCN(C3CCCCC3)CC2)s1)c1cnc(N2CCC(C(=O)O)CC2)c(Cl)c1` [Avatrombopag]: the Euclidean distance in experiment [1] stood at 1.81; in experiment [2], 0.802; in experiment [3] it was 1.84; in experiment [4], 0.858; in experiment [5], 1.41; in experiment [6], 1.05.
On to `Cc1cc(C)c(/C=C2\C(=O)Nc3ccccc32)[nH]1` [Semaxanib (SU5416)], for which the Euclidean distance in experiment [1] stood at 2.05; in experiment [2] it was 1.16; in experiment [3] it was 1.09; in experiment [4], 1.08; in experiment [5], 0.527; in experiment [6], 0.885.
Consider `COc1nc(N)nc2c1ncn2[C@@H]1O[C@H](CO)[C@@H](O)[C@@H]1O` [Nelarabine], for which the Euclidean distance in experiment [1] is 1.28; in experiment [2], 1.4; in experiment [3] it was 0.995; in experiment [4], 2.02; in experiment [5] it was 0.531; in experiment [6], 1.1.
Take `CN(C)C(=O)c1ccc(S(=O)(=O)c2ccc(NC(=O)[C@@](C)(O)C(F)(F)F)c(Cl)c2)cc1`: the Euclidean distance in experiment [1] was 0.701; in experiment [2], 1.81; in experiment [3], 0.801; in experiment [4], 0.955; in experiment [5], 2; in experiment [6] it was 0.57.
Turning to `Cc1cccc(C)c1N(CC(=O)Nc1ccc(-c2ncon2)cc1)C(=O)C1CCS(=O)(=O)CC1` [Amenamevir], the Euclidean distance came to 1.07 in experiment [1]; 0.772 in experiment [2]; 0.783 in experiment [3]; 1.3 in experiment [4]; 0.5 in experiment [5]; 1.2 in experiment [6].
`OCCOc1ccc(/C(=C(/CCCl)c2ccccc2)c2ccccc2)cc1` [Ospemifene]: the Euclidean distance in experiment [1] was determined as 0.936; in experiment [2], 1.29; in experiment [3], 0.819; in experiment [4] it was 0.945; in experiment [5], 1.26; in experiment [6], 1.06.
